According to ChEMBL document CHEMBL3433997, “St. Jude Leishmania screening dataset” (2016):

Experiments:
Assay type in all cases: functional
[1] = target: Solute carrier family 2, facilitated glucose transporter member 1 (Homo sapiens) (UniProt P11166); assay: ST_JUDE_LEISH: Cytotoxicity at 2uM final concentration against transgenic Leishmania Mexicana promastigotes LmGLUT1 that are glucose transport deficient and complemented with the human glucose transporter GLUT1. Activity is measured by DNA content using SYBR green in vitro
Chain of Solute carrier family 2, facilitated glucose transporter member 1 (Homo sapiens) (P11166 whole entry): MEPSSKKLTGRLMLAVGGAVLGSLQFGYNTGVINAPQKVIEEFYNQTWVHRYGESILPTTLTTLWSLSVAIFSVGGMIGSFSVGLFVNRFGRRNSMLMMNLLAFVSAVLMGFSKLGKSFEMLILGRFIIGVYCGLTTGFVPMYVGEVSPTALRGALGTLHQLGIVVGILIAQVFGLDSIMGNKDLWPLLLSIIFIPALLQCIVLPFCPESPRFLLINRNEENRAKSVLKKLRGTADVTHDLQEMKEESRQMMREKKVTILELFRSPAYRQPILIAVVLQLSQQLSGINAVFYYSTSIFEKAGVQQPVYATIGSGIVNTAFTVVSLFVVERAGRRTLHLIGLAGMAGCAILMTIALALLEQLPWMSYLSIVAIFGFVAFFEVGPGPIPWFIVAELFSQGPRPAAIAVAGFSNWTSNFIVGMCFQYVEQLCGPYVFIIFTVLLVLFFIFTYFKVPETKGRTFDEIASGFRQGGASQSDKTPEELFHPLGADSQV

[2] = target: Hexose transporter 1 (Plasmodium falciparum) (UniProt O97467); assay: ST_JUDE_LEISH: Cytotoxicity at 2uM final concentration against transgenic Leishmania Mexicana promastigotes LmPfHT that are glucose transport deficient and complemented with the Plasmodium falciparum hexose transporter. Activity is measured by DNA content using SYBR green in vitro
[3] = target: Glucose transporter (Leishmania mexicana) (UniProt O61059); assay: ST_JUDE_LEISH: Cytotoxicity at 2uM final concentration against transgenic Leishmania Mexicana promastigotes LmGT2 that are glucose transport deficient and complemented with the L. Mexicana glucose transporter 2. Activity is measured by DNA content using SYBR green in vitro

| Structure (SMILES) | inhibition [1] [%] | inhibition [2] [%] | inhibition [3] [%] |
| --- | --- | --- | --- |
| O=C(Nc1ccc(-c2cccc(-c3nc4ccccc4[nH]3)c2)cc1)Nc1ccc2c(c1)OCO2 | 1.87 | 2.62 | 0.58 |
| O=C(NCCCCN1CCC(c2ccc([N+](=O)[O-])cc2)CC1)c1ccc(NC(=O)c2ccc(Cl)cc2)cc1 | 4.18 | 1.35 | 4.06 |
| O=C(N[C@H]1CCN(Cc2ccc(OCCCN3CCCCC3)cc2)C1)c1ccc(Oc2ccccc2)cc1 | 72.1 | 19.9 | 13.7 |
| O=C(NCC1CCC(CNCCCc2ccccc2)CC1)Nc1ccc(Cl)c(Cl)c1 (stereo not given) | 1.76 | 0.18 | 0.92 |
| CC(=O)Oc1cc(C)ccc1C1CCN(CCCCNC(=O)c2ccc(-c3ccc(C(F)(F)F)cc3)cc2)CC1 | 1.9 | 2.04 | 1.11 |
| O=C(Cc1cccc(O)c1)Nc1ccc(-c2cccc(-c3nc4cc(C(F)(F)F)ccc4[nH]3)c2)cc1 | -0.18 | 1.54 | 0.62 |
| CCCCOc1ccc(CNCCCCCCNCc2ccc(OCCCC)c3ccccc23)c2ccccc12 | 104 | 102 | 103 |
| O=C(Cn1c(CCc2cccc(F)c2F)cc(=O)c2cccnc21)N(CCN1CCCC1)Cc1ccc(-c2ccc(C(F)(F)F)cc2)cc1 | 2.13 | 2.76 | 1.23 |
| CCN(Cc1ccccc1)C1CCN(Cc2cc(Br)ccc2O)CC1 | 2.39 | 2.05 | 2.71 |
| Cc1cc(F)ccc1Nc1nc(N(C)c2ccccc2)c2cc(OCCN(C)C)ccc2n1 | 7.87 | 6.84 | 2.04 |
| CCCCCCNC(=O)C(N)CCCC(N)C(=O)NCCCCCC (stereo not given) | 6.05 | 5.65 | 5.23 |
| CN(C(=O)Cc1ccc(Cl)cc1)C1CCN(CCCCCNC(=O)/C=C/c2ccc(Cl)c(Cl)c2)CC1 | 2.86 | 2.1 | 1.99 |
| CC(C)c1nc2c(N)nc(N)nc2nc1N | -0.33 | 0.25 | 1.01 |
| Clc1ccc2nnc(-c3c(Cl)cccc3Cl)n2n1 | 6.63 | 4.09 | 2.05 |
| CC(Cc1ccc(NC(=O)c2ccc(NCCc3ccccc3)cc2)cc1)NCCc1cccc(Cl)c1 (stereo not given) | -0.04 | -0.81 | -1.31 |
| CCCCCCN1CCN(Cc2cccc(NC(=O)c3cccc(OCC)c3)c2)CC1 | 13.6 | 13.5 | 13.1 |
| COc1cc(-c2nc(-c3ccc([N+](=O)[O-])cc3)c(-c3ccccc3)[nH]2)cc(OC)c1O | 3.48 | 5.84 | 5.26 |
| CN(C)CCN(C)Cc1ccc(-c2ccc3c(Nc4ccc(Cl)cc4F)ccnc3c2)o1 | 1.16 | 2.08 | 2.79 |
| CC(C)OC(=O)c1ccc(NC(=O)N[C@@H](Cc2ccc(O)cc2)C(=O)NC2CCC(CCN3C4CCC3c3ccccc34)CC2)cc1 (stereo not given in full) | 3.08 | 2.7 | 2.46 |
| Cc1ccc(Cn2cnc(N3CC(C)NC(C)C3)cc2=O)cc1NC(=O)Nc1ccc(-c2ccccc2)cc1 (stereo not given) | -0.2 | -0.46 | -0.19 |
| N=C(N)Nc1nc(-c2cccc(NC(=O)NCCc3c[nH]c4ccc(OCc5ccccc5)cc34)c2)cs1 | 0.6 | 1.4 | 0.56 |
| CCCNCc1ccc(-c2ccc(CN(CCOC)C(=O)CCCOCc3ccccc3)cc2)nc1 | 3.08 | 1.41 | 0.45 |
| CCCN1CCc2c(sc3nc(SCC(=O)Nc4ccc(C)cc4)n(-c4ccc(C)cc4)c(=O)c23)C1 | 6.06 | 3.25 | 3.72 |
| C[C@@H]([C@@H](CCCc1ccc(Cl)cc1)C(=O)N[C@H](C(=O)Nc1cccnc1)C(C)(C)C)N(O)C=O | 1.13 | 0.19 | 1.52 |

| Structure (SMILES) | inhibition [1] [%] | inhibition [2] [%] | inhibition [3] [%] |
| --- | --- | --- | --- |
| Oc1ccc2[nH]c(-c3ccc(OC(F)(F)F)cc3)nc2c1CNC1CCCC1 | 2.65 | 3.35 | 3.64 |
| c1ccc2[nH]c(-c3ccc(-c4ccc(CN5CCN(c6ccncc6)CC5)cc4)s3)nc2c1 | 6.21 | 6.05 | 1.74 |
| COc1cccc(CNc2ncc(-c3ccsc3)c(-c3nccs3)n2)c1 | -0.5 | 0.89 | -0.73 |
| CNC(=O)C1Cc2c([nH]c3cc(Br)ccc23)C2(CCN(CCc3ccccc3)CC2)N1 (stereo not given) | 2.01 | 0.63 | 1.83 |
| Cc1cc(Cl)c(S(=O)(=O)NC2CCCC2)cc1OCC(=O)NC1CCCCC1 | 3.49 | 2.41 | 3.8 |
| N#Cc1ccc(N(CCNS(=O)(=O)c2cc(Br)c(Cl)s2)Cc2ccccc2C(F)(F)F)cc1C(F)(F)F | 3.37 | 0.82 | 1.55 |
| Fc1ccc(CNc2ccc3ncc(-c4cccnc4)n3n2)cc1 | 2.61 | 2.21 | 0.67 |
| CN1CCN(c2ccc(Nc3c(C(N)=O)cnc4cc(-c5ccoc5)ccc34)cc2C(F)(F)F)CC1 | 2.31 | 2.21 | 2.01 |
| COc1cccc(C2CCN(CCN3CCC(NC(=O)c4ccc(-c5ccc(Cl)cc5)cc4)CC3)CC2)c1 | -0.82 | 0.69 | 1.81 |
| CCNC(C)(C)CN(Cc1ccc(-c2ccc(C(F)(F)F)cc2)cc1)C(=O)Cn1c(SCc2ccc(F)cc2)nc(=O)c2c1CCC2 | 8.5 | 5.99 | 5.46 |
| CS(=O)(=O)NCCCNCc1cccc(-c2ccc(-c3nc4ccccc4[nH]3)s2)c1 | 12.1 | 11.8 | 11 |
| COc1cc2ncnc(Nc3ccc4nc(Cc5ccccc5)[nH]c4c3)c2cc1OC | 1.2 | 1.95 | 2.53 |
| COc1ccc2nccc(N3CCC(CCNCc4ccc5c(n4)NC(=O)CS5)CC3)c2c1 | 6.54 | 9.44 | 2.78 |
| CCCN(C(=O)c1ccccc1C)c1nnc(-c2ccccc2C)s1 | -1.25 | 0.17 | -3.1 |
| Cc1c2ccc(N(C)c3ccnc(Nc4ccc5c(c4)nc(NC(C)C)n5C)n3)cc2nn1C | 0.46 | 1.01 | -1.42 |
| Cc1c(F)cc(C(=O)NC2CC2)cc1-c1ccc2c(cnn2S(=O)(=O)c2ccc(Cl)s2)c1 | 3.04 | 1.53 | 0.9 |
| COc1cc(CNC[C@@H](O)[C@H](Cc2ccccc2)NC(=O)c2cc(OC(C)C)cc(N3CCCS3(=O)=O)c2)cc(OC)c1 | 4.85 | 4.74 | 2.1 |
| COc1ccc(Nc2ncc3c(-c4cccc(NC(=O)Cc5ccncc5)c4)c[nH]c3n2)cc1OC | -0.87 | -1.41 | -1 |
| CC(C)C[C@H](NC(=O)c1cc2ccccc2s1)C(=O)N[C@H]1CCN(Cc2ccc(OCCN3CCNCC3)c3ccccc23)C1 | -0.59 | -2.98 | 0.51 |
| CCc1cccc(C)c1-n1nc(-c2cc(C(C)(C)C)oc2C)cc1N | 2.34 | 1.75 | 0.33 |
| COc1ccc(CCON2C(=N)N=C(N)NC2(C)C)cc1OC | 2.04 | 2.62 | 3.2 |
| CC(C)Nc1ccc(Nc2ccnc3cc4ccccc4cc23)cc1 | 1.19 | 4.38 | 0.5 |
| CN1CCC(Oc2ccc(CN3CC[C@H](NC(=O)c4ccc(Cl)c(Cl)c4)C3)cc2Cl)C1 (stereo not given in full) | 15.3 | 16 | 3.89 |
| Cc1[nH]c(C)c([N+](=O)[O-])c(=O)c1-c1ccc(Oc2ccccc2)cc1 | -1.81 | 0.5 | -1.98 |

| Structure (SMILES) | inhibition [1] [%] | inhibition [2] [%] | inhibition [3] [%] |
| --- | --- | --- | --- |
| CCn1cnc2c(Nc3cccc([N+](=O)[O-])c3)nc(N3CCC(N4CCCCC4)CC3)nc21 | 0.93 | 3.03 | -0.24 |
| COc1cccc(C2CCN(CCN3CCC(NC(=O)c4ccc(-c5ccc(C#N)cc5)cc4)CC3)CC2)c1 | -1.18 | 0.31 | 0.19 |
| COc1cccc(C(NC(=O)c2ccccc2)c2ccc3cccnc3c2O)c1 (stereo not given) | -0.96 | 2.16 | -1.64 |
| Cc1cc(N2CCN(CC3CCCCC3)CC2)nc(Nc2ccc(Br)cc2)n1 | 1.47 | 3.17 | 0.54 |
| CCNc1cc(CCCC(=O)OCC)nc(Nc2ccc(C)cc2)n1 | 10.3 | 13 | 10.3 |
| Fc1ccc2[nH]c(-c3ccc(-c4ccc(CNCCN5CCNCC5)cc4)s3)nc2c1 | 0 | 1.98 | -0.23 |
| COc1ccc(NC(=O)c2ccc(-c3nc(-c4ccc(Cl)cc4)cs3)cc2)cc1N1CCN(C)CC1 | 0.97 | 0.94 | 0.9 |
| N#CN1CC[C@@H](OC(=O)N[C@@H]2C[C@H]2c2ccccc2)C1 | 8.37 | 7.38 | 4.43 |
| CNC(=O)C1Cc2c([nH]c3c(C)cccc23)C2(N1)C(=O)Nc1ccc(OC(F)(F)F)cc12 (stereo not given) | 1.24 | 1.59 | 3.8 |
| CC(=O)c1cccc(Nc2nc3ccc(OCc4cc(Cl)cc(Cl)c4)c(C#N)c3[nH]2)c1 | 3.61 | 2.38 | 2.87 |
| CN(CC1CCC(NC(=O)/C=C/c2ccc(Cl)c(Cl)c2)CC1)C1CCC(c2c[nH]c3ccccc23)CC1 (stereo not given) | -0.25 | 0.8 | 2.15 |
| CCCNC(=O)Nc1cc2cc(-c3cccc(CN4CCCCC4)c3)ccc2n2c(C)nnc12 | 0.33 | 1.3 | 0.91 |
| COCc1cccc(-c2cc(-c3ccc(S(C)(=O)=O)cc3)cnc2N)c1 | -0.03 | -0.46 | -5.63 |
| O=C(Cn1c(CCc2cccc(F)c2F)cc(=O)c2ccccc21)N(CCN1CCCC1)Cc1ccc(-c2ccc(C(F)(F)F)cc2)cc1 | 1.56 | 2.33 | 2.03 |
| COc1ccc2nccc([C@@H](O)CN3CCC(NCc4cc5oc(=O)n(C)c5cc4F)CC3)c2c1 | 0.9 | 0.07 | 0.86 |
| OC(c1ccccc1)C1CN(CCc2ccccc2)CCC1(O)c1ccccc1 (stereo not given) | 0.73 | -1.7 | -1.32 |
| CCC1CCCCN1S(=O)(=O)c1ccc(OC)c(N2CCN(C(=O)C(Cl)(Cl)Cl)CC2)c1 (stereo not given) | 4.89 | 6.41 | 6.44 |
| Cc1noc(C)c1-c1ccc2c(Nc3ccc(Cl)cc3)c(C(N)=O)cnc2c1 | 24.3 | 29.3 | 12.9 |
| Cc1ccc(Cc2cccc3nc(N)nc(N)c23)cc1 | 1.2 | 0.71 | -0.6 |
| Cc1cc(F)ccc1-c1nc(NCCCNCCc2ccccc2)nc2c1ccc(=O)n2-c1c(F)cccc1F | 0.55 | 5.5 | 0.76 |
| CC(C)CNCc1cccc(-c2cccc(CNCCCN3CCN(C)CC3)c2)c1 | 2.03 | 0.17 | 4.44 |
| COc1ccc2nccc([C@@H](O)CN3CCC(NCc4cc5ccccc5[nH]4)CC3)c2c1 | 17 | 23.5 | 4.85 |
